From the supplement of paper PMC4466140

B1: unnamed (peptide)
chain: RRRDFGAPANKRPRR
B2: unnamed (peptide)
chain: ALKQKKIPPPFKPHL

Biological target: CaNbp2
Assay: SPOT peptide array binding signal intensity (averaged, normalized) (arbitrary units (background-subtracted, floor 0; scale differs between SH3 domains)); higher = stronger binding of the SH3 domain to the peptide
Description: (§1)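 GST-tagged SH3 domains from S. cerevisiae (Sc), A. gossypii (Ag), C. albicans (Ca) and S. pombe (Sp) were incubated at 10 ug/ml overnight at 4 C on cellulose SPOT membranes carrying 292 synthetic 15-mer peptides mined from the S. cerevisiae proteome (cysteines replaced by serines). Binding was detected with anti-GST antibody, HRP secondary and chemiluminescence, quantified with Genespotter, and reported as normalized spot intensities averaged over biological replicates.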

Binder | SPOT peptide array binding signal intensity
B1 | 138
B2 | 15.5

Biological target: CaRvs167
Assay: as above
Description: as §1

Binder | SPOT peptide array binding signal intensity
B1 | 16
B2 | ≤ 0

Biological target: CaRvs167-3
Assay: as above
Description: as §1

Binder | SPOT peptide array binding signal intensity
B1 | 4.5
B2 | 4.5

Biological target: CaSho1
Assay: as above
Description: as §1

Binder | SPOT peptide array binding signal intensity
B1 | 116
B2 | ≤ 0

Biological target: CaSla1-D1-D2
Assay: as above
Description: as §1

Binder | SPOT peptide array binding signal intensity
B1 | 66
B2 | ≤ 0

Biological target: CaSla1-D3
Assay: as above
Description: as §1

Binder | SPOT peptide array binding signal intensity
B1 | 4.75
B2 | 2

Biological target: ScAbp1
Assay: as above
Description: as §1

Binder | SPOT peptide array binding signal intensity
B1 | 79
B2 | 29

Biological target: ScBbc1
Assay: as above
Description: as §1

Binder | SPOT peptide array binding signal intensity
B1 | 65
B2 | ≤ 0

Biological target: ScBem1-D1
Assay: as above
Description: as §1

Binder | SPOT peptide array binding signal intensity
B1 | 94
B2 | ≤ 0

Biological target: ScBzz1-D1
Assay: as above
Description: as §1

Binder | SPOT peptide array binding signal intensity
B1 | 32
B2 | 9

Biological target: ScBzz1-D2
Assay: as above
Description: as §1

Binder | SPOT peptide array binding signal intensity
B1 | 29
B2 | 3

Biological target: ScCyk3
Assay: as above
Description: as §1

Binder | SPOT peptide array binding signal intensity
B1 | 100
B2 | ≤ 0

Biological target: ScFus1
Assay: as above
Description: as §1

Binder | SPOT peptide array binding signal intensity
B1 | 163
B2 | ≤ 0

Biological target: ScHof1
Assay: as above
Description: as §1

Binder | SPOT peptide array binding signal intensity
B1 | 2
B2 | 1

Biological target: ScHse1
Assay: as above
Description: as §1

Binder | SPOT peptide array binding signal intensity
B1 | 584
B2 | 74

Biological target: ScLsb1
Assay: as above
Description: as §1

Binder | SPOT peptide array binding signal intensity
B1 | 4.5
B2 | ≤ 0

Biological target: ScLsb2
Assay: as above
Description: as §1

Binder | SPOT peptide array binding signal intensity
B1 | 1.5
B2 | ≤ 0

Biological target: ScLsb3
Assay: as above
Description: as §1

Binder | SPOT peptide array binding signal intensity
B1 | 810
B2 | ≤ 0

Biological target: ScLsb4
Assay: as above
Description: as §1

Binder | SPOT peptide array binding signal intensity
B1 | 15.5
B2 | ≤ 0

Biological target: ScMyo3
Assay: as above
Description: as §1

Binder | SPOT peptide array binding signal intensity
B1 | 9
B2 | ≤ 0

Biological target: ScMyo5
Assay: as above
Description: as §1

Binder | SPOT peptide array binding signal intensity
B1 | 11
B2 | 1

Biological target: ScNbp2
Assay: as above
Description: as §1

Binder | SPOT peptide array binding signal intensity
B1 | 76.5
B2 | ≤ 0

Biological target: ScPex13
Assay: as above
Description: as §1

Binder | SPOT peptide array binding signal intensity
B1 | 8.25
B2 | ≤ 0

Biological target: ScRvs167
Assay: as above
Description: as §1

Binder | SPOT peptide array binding signal intensity
B1 | 31.8
B2 | ≤ 0

Biological target: ScSho1
Assay: as above
Description: as §1

Binder | SPOT peptide array binding signal intensity
B1 | 688
B2 | ≤ 0

Biological target: ScSla1-D1-D2
Assay: as above
Description: as §1

Binder | SPOT peptide array binding signal intensity
B1 | 611
B2 | ≤ 0

Biological target: ScSla1-D3
Assay: as above
Description: as §1

Binder | SPOT peptide array binding signal intensity
B1 | 25
B2 | 8

Biological target: SpAbp1-D1
Assay: as above
Description: as §1

Binder | SPOT peptide array binding signal intensity
B1 | 30.5
B2 | 20.5

Biological target: SpBbc1
Assay: as above
Description: as §1

Binder | SPOT peptide array binding signal intensity
B1 | 18
B2 | ≤ 0

Biological target: SpBzz1-D1
Assay: as above
Description: as §1

Binder | SPOT peptide array binding signal intensity
B1 | 225
B2 | 288

Biological target: SpBzz1-D2
Assay: as above
Description: as §1

Binder | SPOT peptide array binding signal intensity
B1 | ≤ 0
B2 | ≤ 0

Biological target: SpCyk3
Assay: as above
Description: as §1

Binder | SPOT peptide array binding signal intensity
B1 | 4
B2 | ≤ 0

Biological target: SpHof1
Assay: as above
Description: as §1

Binder | SPOT peptide array binding signal intensity
B1 | 367
B2 | ≤ 0

Biological target: SpHof1-2
Assay: as above
Description: as §1

Binder | SPOT peptide array binding signal intensity
B1 | 21.5
B2 | ≤ 0

Biological target: SpHof1-3
Assay: as above
Description: as §1

Binder | SPOT peptide array binding signal intensity
B1 | 342
B2 | 39.5

Biological target: SpHse1
Assay: as above
Description: as §1

Binder | SPOT peptide array binding signal intensity
B1 | 108
B2 | 23

Biological target: SpLsb1
Assay: as above
Description: as §1

Binder | SPOT peptide array binding signal intensity
B1 | 1.5
B2 | ≤ 0

Biological target: SpLsb4
Assay: as above
Description: as §1

Binder | SPOT peptide array binding signal intensity
B1 | 406
B2 | ≤ 0

Biological target: SpMyo1
Assay: as above
Description: as §1

Binder | SPOT peptide array binding signal intensity
B1 | 19
B2 | ≤ 0

Biological target: SpNbp2
Assay: as above
Description: as §1

Binder | SPOT peptide array binding signal intensity
B1 | 42
B2 | ≤ 0

Biological target: SpPex13
Assay: as above
Description: as §1

Binder | SPOT peptide array binding signal intensity
B1 | 15
B2 | ≤ 0

Biological target: SpRvs167
Assay: as above
Description: as §1

Binder | SPOT peptide array binding signal intensity
B1 | 12.2
B2 | ≤ 0

Biological target: SpSla1-D1-D2
Assay: as above
Description: as §1

Binder | SPOT peptide array binding signal intensity
B1 | ≤ 0
B2 | ≤ 0

Biological target: SpSla1-D3
Assay: as above
Description: as §1

Binder | SPOT peptide array binding signal intensity
B1 | 8
B2 | ≤ 0

Biological target: AgAbp1
Assay: as above
Description: as §1

Binder | SPOT peptide array binding signal intensity
B2 | 43.5

Biological target: AgBbc1
Assay: as above
Description: as §1

Binder | SPOT peptide array binding signal intensity
B2 | ≤ 0

Biological target: AgBem1-D1
Assay: as above
Description: as §1

Binder | SPOT peptide array binding signal intensity
B2 | 4

Biological target: AgBzz1-D1
Assay: as above
Description: as §1

Binder | SPOT peptide array binding signal intensity
B2 | 43

Biological target: AgBzz1-D2
Assay: as above
Description: as §1

Binder | SPOT peptide array binding signal intensity
B2 | 22

Biological target: AgCyk3
Assay: as above
Description: as §1

Binder | SPOT peptide array binding signal intensity
B2 | ≤ 0

Biological target: AgFus1
Assay: as above
Description: as §1

Binder | SPOT peptide array binding signal intensity
B2 | ≤ 0

Biological target: AgHof1
Assay: as above
Description: as §1

Binder | SPOT peptide array binding signal intensity
B2 | 7.5

Biological target: AgHse1
Assay: as above
Description: as §1

Binder | SPOT peptide array binding signal intensity
B2 | ≤ 0

Biological target: AgLsb1
Assay: as above
Description: as §1

Binder | SPOT peptide array binding signal intensity
B2 | ≤ 0

Biological target: AgLsb4
Assay: as above
Description: as §1

Binder | SPOT peptide array binding signal intensity
B2 | ≤ 0

Biological target: AgMyo5
Assay: as above
Description: as §1

Binder | SPOT peptide array binding signal intensity
B2 | ≤ 0

Biological target: AgNbp2
Assay: as above
Description: as §1

Binder | SPOT peptide array binding signal intensity
B2 | ≤ 0

Biological target: AgRvs167
Assay: as above
Description: as §1

Binder | SPOT peptide array binding signal intensity
B2 | ≤ 0

Biological target: AgSho1
Assay: as above
Description: as §1

Binder | SPOT peptide array binding signal intensity
B2 | ≤ 0

Biological target: AgSla1-D1-D2
Assay: as above
Description: as §1

Binder | SPOT peptide array binding signal intensity
B2 | ≤ 0

Biological target: AgSla1-D3
Assay: as above
Description: as §1

Binder | SPOT peptide array binding signal intensity
B2 | 2.5

Biological target: CaAbp1-D1
Assay: as above
Description: as §1

Binder | SPOT peptide array binding signal intensity
B2 | 938

Biological target: CaAbp1-D2
Assay: as above
Description: as §1

Binder | SPOT peptide array binding signal intensity
B2 | 984

Biological target: CaBbc1
Assay: as above
Description: as §1

Binder | SPOT peptide array binding signal intensity
B2 | ≤ 0

Biological target: CaBem1-D1
Assay: as above
Description: as §1

Binder | SPOT peptide array binding signal intensity
B2 | 2

Biological target: CaBzz1-D1
Assay: as above
Description: as §1

Binder | SPOT peptide array binding signal intensity
B2 | 589

Biological target: CaBzz1-D2
Assay: as above
Description: as §1

Binder | SPOT peptide array binding signal intensity
B2 | 205

Biological target: CaCyk3
Assay: as above
Description: as §1

Binder | SPOT peptide array binding signal intensity
B2 | ≤ 0

Biological target: CaFus1
Assay: as above
Description: as §1

Binder | SPOT peptide array binding signal intensity
B2 | 19.5

Biological target: CaHof1
Assay: as above
Description: as §1

Binder | SPOT peptide array binding signal intensity
B2 | 0.5

Biological target: CaHse1
Assay: as above
Description: as §1

Binder | SPOT peptide array binding signal intensity
B2 | 0.5

Biological target: CaLsb1
Assay: as above
Description: as §1

Binder | SPOT peptide array binding signal intensity
B2 | ≤ 0

Biological target: CaLsb4
Assay: as above
Description: as §1

Binder | SPOT peptide array binding signal intensity
B2 | ≤ 0

Biological target: CaMyo5
Assay: as above
Description: as §1

Binder | SPOT peptide array binding signal intensity
B2 | 0.5
